# A number with no mark means an inactive call.
# Tested on: Vero E6 infected with SARS-CoV-2
# Assay: inhibition of SARS-CoV-2 cytopathic effect; higher = more antiviral protection, active = above 15
# Settings: 833.33 nM; 48 h
row,SMILES,inhibition of SARS-CoV-2 cytopathic effect
1,S=C(NCc1ccc2c(c1)OCO2)N1CCN(c2ncnc3c2oc2ccccc23)CC1 [amuvatinib],2.33%
2,CC[N+](CC)(CC)CCC(O)(c1ccccc1)C1CCCCC1 (stereo not given) [tridihexethyl],-1.37%
3,CC(C)C(N)C(=O)O (stereo in doubt) [L-valine],-0.11%
4,CCO[C@@H]1OC(=O)C[C@@H]1NC(=O)[C@@H]1CCCN1C(=O)[C@@H](NC(=O)c1ccc(N)c(Cl)c1)C(C)(C)C,0.04%
5,CCN(CC)CCOC(=O)C1(c2ccccc2)CCCC1 [caramiphen],-0.96%
6,CCCN(CCC)C1Cc2cc(OC)c(OC)cc2C1,0.79%
7,CNc1nc(NCc2ccc(NS(C)(=O)=O)cc2Cl)cc(-c2ccccn2)n1,-2.53%
8,COc1ccc(CNC(=O)c2sc3nc(C)cc(C)c3c2N)cc1,2.96%
9,COCCOc1cnc2ccn([C@H](C)c3nnc4c(F)cc(-c5cnn(C)c5)cn34)c(=O)c2c1,-0.75%
10,O=C(CN1C2=NCCN2c2ccccc21)c1ccc(-c2ccccc2)cc1,-0.84%
11,C[C@@H](O)[C@H]1C(=O)N2C(C(=O)O)=C(SCCNC=N)C[C@H]12 [imipenem],2.66%
12,O=c1[nH]c2ccccc2n1C1CCN(CCOc2ccccc2)CC1 [oxiperomide],-0.51%
13,Cc1cccc(NC(=O)CN2CCC(c3ccccn3)CC2)c1,0%
14,O=C(O)C(=O)O.[NH-][C@@H]1CCCC[C@H]1[NH-].[Pt+2] [oxaliplatin],-2.36%
15,O=C1C=CC[C@@H]2[C@H]3CCCN4CCC[C@@H](CN12)[C@@H]34 [sophocarpine],-12.3%
16,COC(=O)[C@H]1[C@H]2C[C@@H]3c4[nH]c5cc(OC)ccc5c4CCN3C[C@H]2C[C@@H](OC(=O)c2cc(OC)c(OC)c(OC)c2)[C@@H]1OC [reserpine],3.56%
17,CC(C)[C@H]1c2ccc(F)cc2CC[C@@]1(CCN(C)CCCc1nc2ccccc2[nH]1)OC(=O)C1CC1,-2.65%
18,CC(C)(C)NC(=O)[C@@H]1CN(Cc2cccnc2)CCN1C[C@@H](O)C[C@@H](Cc1ccccc1)C(=O)N[C@H]1c2ccccc2C[C@H]1O [indinavir],-8.27%
19,C[C@H](CCC(=O)NCCS(=O)(=O)O)[C@H]1CC[C@H]2[C@@H]3[C@@H](O)C[C@@H]4C[C@H](O)CC[C@]4(C)[C@H]3CC[C@]12C [ursodeoxycholyltaurine],-3.74%
20,Cc1[nH]c(=O)c(C#N)cc1-c1ccc2nccn2c1 [olprinone],0.56%

row,SMILES,inhibition of SARS-CoV-2 cytopathic effect
1,CCCCN(CCCC)CCCOC(=O)c1ccc(N)cc1 [butacaine],-1.71%
2,CSc1ccccc1OCC(O)CNC(C)C (stereo not given) [tiprenolol],0.37%
3,C/C(O)=C(\C#N)C(=O)Nc1ccc(C(F)(F)F)cc1 [teriflunomide],-3.04%
4,O=C1c2ccccc2C(=O)C1c1ccc(Cl)cc1 [chlorindione],0.64%
5,O=C(O)Cc1ccc(OCCNC[C@H](O)c2ccccc2)cc1,-0.56%
6,c1ccc(CCCN2CCN(CCOC(c3ccccc3)c3ccccc3)CC2)cc1,0.61%
7,O=C(Nc1ccc(Cl)cc1)Nc1ccc(Cl)c(Cl)c1 [triclocarban],-1.44%
8,COc1ccc(Cl)c(Nc2ncnc3cc(OCC4CCN(C)CC4)c(OC)cc23)c1,-6.41%
9,CC(C)(C)NCC(O)COc1ccc(NC(=O)NC2CCCCC2)cc1 (stereo not given) [talinolol],0.83%
10,NC(=O)c1ncn([C@@H]2O[C@H](CO)[C@@H](O)[C@H]2O)c1O [mizoribine],0.29%
11,Cc1nc(NC(=O)N2CCC[C@H]2C(N)=O)sc1-c1ccnc(C(C)(C)C(F)(F)F)c1 [alpelisib],-1.87%
12,NC[C@H]1CC[C@H](C(=O)O)CC1 [tranexamic-acid],0.85%
13,Cc1ccc(N(CC2=NCCN2)c2cccc(O)c2)cc1 [phentolamine],1.86%
14,O=C(O)c1cc(=O)c2c(OCC(O)COc3cccc4oc(C(=O)O)cc(=O)c34)cccc2o1 [cromoglicic-acid],0.49%
15,CC(O)Cn1cnc2c1c(=O)n(C)c(=O)n2C (stereo not given) [Proxyphylline],-0.51%
16,COc1cc(Cc2cnc(N)nc2N)cc(OC)c1OC [trimethoprim],2.08%
17,Cc1cc(C)cc(NC(=O)Cc2ccc(OC(C)(C)C(=O)O)cc2)c1 [efaproxiral],1.37%
18,COc1ccc(OC)c(C(O)C(C)N)c1 (stereo not given) [methoxamine],3.81%
19,O=c1cc(-c2cccc3c2Sc2ccccc2S3)oc(N2CCOCC2)c1,3.55%
20,NCC[C@H](O)C(=O)N[C@@H]1C[C@H](N)[C@@H](O[C@H]2O[C@H](CN)[C@@H](O)[C@H](O)[C@H]2O)[C@H](O)[C@H]1O[C@H]1O[C@H](CO)[C@@H](O)[C@H](N)[C@H]1O [amikacin],2.36%
